Test results taken from PubChem BioAssay (NCATS).
“And” between values parts separate entries of the source, which are not always exact repeats. Equal values may be shown once. Records with an inconclusive call do not appear. A call without a number means that no potency is given here. The source made the active and inactive calls. Calls come from the whole dose curve; as a rule, active = well fitted curve in the direction sought with a large enough effect; inconclusive = small, poorly fitted or top-dose-only effect, or another doubt; inactive = no such curve, though single readings can be large; an effect the other way counts as inactive or inconclusive.

Legend:
[1] = biological target: Aldehyde dehydrogenase, mitochondrial (Homo sapiens) (UniProt P05091); experiment: qHTS for Inhibitors of the Aldehyde Dehydrogenase Family (ALDH2) Primary screen (AID 2061308); note: nearly all actives have a fitted effect of over 55% in size; note: potency is the fitted concentration of half-maximal effect
[2] = biological target: Retinaldehyde dehydrogenase 3 (Homo sapiens) (UniProt P47895); experiment: qHTS for Inhibitors of the Aldehyde Dehydrogenase Family (ALDH1A3) Confirmatory screens (AID 2061311); note: nearly all actives have a fitted effect of over 60% in size; note: potency is the fitted concentration of half-maximal effect
[3] = biological target: Retinal dehydrogenase 2 (Homo sapiens) (UniProt O94788); experiment: qHTS for Inhibitors of the Aldehyde Dehydrogenase Family (ALDH1A2) Confirmation screens (AID 2061314); note: nearly all actives have a fitted effect of over 65% in size; note: potency is the fitted concentration of half-maximal effect
[4] = biological target: Retinaldehyde dehydrogenase 3 (Homo sapiens) (UniProt P47895); experiment: qHTS for Inhibitors of the Aldehyde Dehydrogenase Family (ALDH1A3) Primary screen (AID 2061315)
[5] = biological target: Aldehyde dehydrogenase 1A1 (Homo sapiens) (UniProt P00352); experiment: qHTS for Inhibitors of the Aldehyde Dehydrogenase Family (ALDH1A1) Confirmatory screens (AID 2061316); note: nearly all actives have a fitted effect of over 65% in size; note: potency is the fitted concentration of half-maximal effect

SMILES	Potency [1]	Potency [2]	Potency [3]	Potency [4]	Potency [5]
CC(=O)c1ccc(N2CCN(S(=O)(=O)c3cc4c(cc3Cl)NC(=O)C4)CC2)cc1	inactive	3.55 µM (active)	–	–	–
CC(C)N1CCc2c(sc(NC(=O)c3ccccc3)c2-c2nc3ccccc3s2)C1	22.4 µM (active)	inactive	–	–	–
CC1=CC2=C(C)C(=O)[C@](C)(O)[C@H](O)C2=CO1	inactive	–	–	–	–
FC(F)(F)c1ccc(N2CCN(C(=S)Nc3ccccn3)CC2)cc1	inactive	–	–	–	–
CN(C(=O)OC(C)(C)C)c1ccc(-c2nc3ccccc3s2)cc1	inactive	–	–	–	–
N#Cc1ccc(S(=O)(=O)Nc2cnccc2C(=O)Nc2nc(-c3ccccc3)cs2)cc1	inactive	–	–	–	–
CCOc1ccc(CCNC(C)=O)cc1OCC	inactive	–	–	–	–
C=C1CC[C@@H](O)[C@]2(C)CC[C@H]3C(=C)C(=O)O[C@@H]3[C@@H]12	inactive	–	–	–	–
c1csc(CNc2ccc(N3CCCCC3)cc2)c1	inactive	20.1 µM (active)	–	–	–
Fc1cc(Nc2nc(-c3ccncc3)nc3ccccc23)ccc1OC(F)(F)F	inactive	–	–	–	–
CC(=O)c1ccc(N2CCN(S(=O)(=O)c3ccc4c(c3)C(Cl)(Cl)C(=O)N4)CC2)cc1	inactive	2.82 µM (active) and 1.12 µM (active)	6.34 µM (active)	–	–
COc1cncc(NC(=O)c2cccs2)c1	inactive	11.3 µM (active)	–	–	–
CC1(C)OB(c2ccc(O)c3ncc(N4CCNCC4)cc23)OC1(C)C	inactive	–	–	–	–
CNC(=O)c1ccccc1Nc1cc(Nc2ccc(N3CCOCC3)cc2OC)ncc1C(F)(F)F	inactive	3.57 µM (active)	–	–	–
O=C(O)c1ccc(-c2noc(-c3ccc(C(F)(F)F)cc3)n2)cc1	inactive	–	–	–	–
CN(C)c1cnc2c(O)ccc(C(=O)O)c2c1	inactive	8.96 µM (active)	5.04 µM (active)	inactive	–
O=C1c2ccccc2C(=O)c2cc(S(=O)(=O)Nc3cccc4cccnc34)ccc21	inactive	15.9 µM (active)	–	–	–
Cc1ccc2nc3sc(C(=O)NCCc4cccnc4)cc3cc2c1	inactive	12.7 µM (active)	–	–	–
CN(C)c1cnc2c(O)ccc([S+](=O)([O-])Nc3ccccc3F)c2c1	inactive	–	–	–	–
Oc1ccc(COCc2ccc(F)cc2)c2cccnc12	inactive	10.1 µM (active)	–	–	–
Cc1ccc(S(=O)(=O)Nc2cnccc2C(=O)Nc2ccc(N3CCOCC3)cc2)cc1	inactive	4 µM (active)	6.34 µM (active)	–	–

SMILES	Potency [1]	Potency [2]	Potency [3]	Potency [4]	Potency [5]
N#Cc1cccc(CSc2nc3ncc(Br)cc3[nH]2)c1	inactive	–	–	–	–
O=[N+]([O-])c1ccccc1S(=O)(=O)Nc1cccc2cccnc12	inactive	12.7 µM (active)	0.712 µM (active)	–	–
COc1ccc(C(=O)N(Cc2ccccc2)Cc2ccco2)c(O)c1	inactive	14.2 µM (active)	25.2 µM (active)	inactive	–
CCN(CC)C(=O)CC(c1ccc2c(c1)OCO2)c1c(O)cc(OC)cc1OC (stereo unspecified)	inactive	inactive	inactive	inactive	–
O=C(O)c1ccc(O)c2ncc(NC3CCNC3)cc12 (stereo unspecified)	inactive	inactive	3.57 µM (active)	inactive	inactive
c1c[nH]c(C2CCN(c3ncc(-c4ccc5c(c4)OCCCO5)s3)CC2)n1	inactive	5.04 µM (active)	4 µM (active)	inactive	1.79 µM (active)
CN(C)c1cccc(-c2cnc(N3CCC(C(N)=O)CC3)nc2)c1	inactive	22.5 µM (active)	12.7 µM (active)	–	11.3 µM (active)
O=C(C(NS(=O)(=O)c1ccc2[nH]c(=O)ccc2c1)c1cccc(C(F)(F)F)c1)N(Cc1ccco1)Cc1cccs1 (stereo unspecified)	inactive	25.2 µM (active)	12.7 µM (active)	inactive	inactive
Cc1ccc(S(=O)(=O)Nc2cccc3ccc[n+](C)c23)cc1	inactive	10.1 µM (active)	25.2 µM (active)	inactive	–
CNc1ncc(-c2cccc3ccccc23)o1	inactive	25.2 µM (active)	10.1 µM (active)	inactive	–
NC(=O)C1CCN(c2ncc(-c3ccc4c(c3)OCCCO4)s2)CC1	inactive	inactive	3.57 µM (active)	inactive	–
Cc1ccc(CNc2ccc(N3CCNCC3)cc2)cc1	inactive	14.2 µM (active)	10.1 µM (active)	–	11.3 µM (active)
Cc1noc(C)c1S(=O)(=O)Nc1cnccc1C(=O)Nc1nc(-c2ccccc2)cs1	inactive	inactive	–	inactive	–
CNS(=O)(=O)c1ccc(Cc2c(-c3cccc(-c4ccccc4)c3)[nH]n(-c3nc(C(=O)O)cs3)c2=O)cc1	inactive	4 µM (active)	–	inactive	–
O=C1Nc2ccccc2/C1=C\c1ccc([N+](=O)[O-])cc1	inactive	17.8 µM (active)	2.83 µM (active)	inactive	–
Cc1ccc(-c2ccc(=O)n(CC(=O)NCCc3ccccc3)n2)cc1	inactive	0.447 µM (active)	11.2 µM (active)	inactive	–
COc1ccc(Nc2cc(O)c3ncccc3c2)cc1	inactive	0.0357 µM (active)	inactive	–	inactive
CC(=O)Nc1sc2c(c1-c1ccc(N3CCN(C(C)=O)CC3)nc1)CCNC2	inactive	12.7 µM (active)	7.98 µM (active)	inactive	–
Oc1ccc(CNc2cc(Cl)ccn2)c2cccnc12	inactive	3.57 µM (active)	12.7 µM (active)	–	8.96 µM (active)
O=C1CCCC2=C1C1(CCC1)N=C(Nc1nc3ccccc3o1)N2	inactive	12.7 µM (active)	7.98 µM (active)	inactive	inactive
CC(C)(C)OC(=O)N1CCN(c2ccc(NCc3occc3-c3ccc(C#N)cc3)cc2)CC1	inactive	20.1 µM (active)	12.7 µM (active)	–	11.3 µM (active)

SMILES	Potency [1]	Potency [2]	Potency [3]	Potency [4]	Potency [5]
N#CN1CCC(NS(=O)(=O)c2ccc(C(F)(F)F)cc2)CC1	inactive	inactive	12.7 µM (active)	inactive	inactive
N[C@@H]1CCN(c2cnc3c(O)ccc(C(=O)O)c3c2)C1	inactive	12.7 µM (active)	25.2 µM (active)	inactive	inactive
O=C1Nc2ccc(C(=O)c3ccco3)cc2/C1=C/c1cc(Cl)c(O)c(Cl)c1	inactive	14.1 µM (active)	12.6 µM (active)	inactive	–
Oc1cccc2cc(NCc3ccccc3F)cnc12	inactive	7.12 µM (active)	15.9 µM (active)	inactive	–
Cc1ccc(CNc2cccc(N3CCCCC3)c2)cc1	inactive	22.5 µM (active)	–	inactive	–
C/C=C/c1ccc2oc(-c3ccc(O)c(OC)c3)c(C)c2c1	inactive	1.01 µM (active)	25.1 µM (active)	–	17.9 µM (active)
CC(=O)N1CCN(c2ccc(NCc3cccc(C)c3)cc2)CC1	inactive	20.1 µM (active)	12.7 µM (active)	–	12.7 µM (active)
COc1ccc(CNc2ccc(S(=O)(=O)Nc3nccs3)cc2)cc1O	inactive	5.65 µM (active)	6.34 µM (active)	inactive	7.12 µM (active)
CC1(C)N=C(Nc2nc3ccccc3o2)NC2=C1C(=O)CCC2	inactive	inactive	–	inactive	–
Cc1occc1-c1ccc2ncnc(NCc3ncc[nH]3)c2c1	inactive	4 µM (active)	–	inactive	–
CC(=O)N1CCN(c2ccc(NCc3ccccc3)cc2)CC1	inactive	12.7 µM (active)	11.3 µM (active)	–	10.1 µM (active)
Cc1ccc(NC(=O)CN2C(=O)N/C(=C\c3ccco3)C2=O)cc1	inactive	4.49 µM (active)	–	inactive	–
NNc1ccc(NC(=O)c2cccs2)cn1	inactive	11.3 µM (active)	–	inactive	–
C=CCNc1nnc(-c2cccc3ccccc23)o1	inactive	10.1 µM (active)	8.96 µM (active)	–	7.98 µM (active)
Cc1ccc(NS(=O)(=O)c2cc3c(cc2N2CCC2)NC(=O)CC3)cc1C	inactive	inactive	22.5 µM (active)	inactive	11.3 µM (active)
Cc1ccnc(NC(=S)N[C@@H]2CCN(c3cccc(C(F)(F)F)c3)C2)c1	inactive	inactive	–	inactive	–
COc1ccc(-c2ccc(=O)n(CC(=O)NCCc3ccccc3)n2)cc1	inactive	1.58 µM (active)	15.8 µM (active)	inactive	inactive
O=[S+]([O-])(Nc1nccs1)c1ccc(NCc2cc(F)cc(Cl)c2O)cc1	inactive	inactive	inactive	inactive	–
Oc1cc(NCc2ccc(F)cc2)cc2cccnc12	inactive	1.59 µM (active)	inactive	–	7.12 µM (active)
CNC(=O)C1=C(C)NC(Nc2nc3ccccc3o2)=NC1c1[nH]ncc1Cl (stereo unspecified)	inactive	inactive	–	inactive	–
